In PubChem BioAssay (Tox21) one finds Potency data, which are given here for nine molecules.

The nature of assay [1]: qHTS assay to identify small molecule antagonists of the glucocorticoid receptor (GR) signaling pathway - cell viability counter screen (AID 720693). Further: nearly all actives have a fitted effect of over 55% in size. Conditions: GR-bla HeLa viability, CellTiter-Glo luminescence, 18 h, with 5 nM dexamethasone present; series mostly up to 58.5 µM. In general terms: In qHTS, concentration-response curves come from the screen itself.
A short description of assay [2]: qHTS assay for identifying genotoxic compounds that show differential cytotoxicity against isogenic chicken DT40 cell lines with known DNA damage response pathways - wild type cell line (AID 743012). Further: nearly all actives have a fitted effect of over 60% in size. Further: potency means the concentration at half of the fitted maximal effect. The note with it: DT40 wild type chicken cells viability, CellTiter-Glo, 40 h; series mostly up to 68.4 µM. Put shortly:
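Viability by ATP luminescence (CellTiter-Glo, 30 min RT) after 40 h compound treatment at 37 C/5% CO2, using 300 parental DNA repair-proficient DT40 cells per well.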

Assay [3] is described as follows: qHTS assay for identifying genotoxic compounds that show differential cytotoxicity against isogenic chicken DT40 cell lines with known DNA damage response pathways - Rev3 mutant cell line (AID 743014). Further: nearly all actives have a fitted effect of over 55% in size. Further: potency means the concentration at half of the fitted maximal effect. Conditions: chicken DT40 Rev3-/- viability, CellTiter-Glo, 40 h; series mostly up to 68.4 µM.
Assay [4] in a line: qHTS assay to identify small molecule antagonists of the androgen receptor (AR) signaling pathway - cell viability counter screen (AID 743033; further: nearly all actives have a fitted effect of over 45% in size). The note with it: AR-bla HEK293 viability, CellTiter-Glo luminescence, 16 h; series mostly up to 58.5 µM.
Assay [5] is described as follows: qHTS assay to identify small molecule antagonists of the androgen receptor (AR) signaling pathway using the MDA cell line - cell viability counter screen (AID 743041; further: nearly all actives have a fitted effect of over 45% in size). Conditions: MDA-kb2 viability, CellTiter-Fluor, 16 h, cells co-treated with R1881 androgen agonist; series mostly up to 70.3 µM. The essentials:
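Cytotoxicity counter screen: MDA-kb2 AR-luc cells, compound + R1881, 16 h, 37C, 0% CO2; CellTiter-Fluor added at 15.5 h, fluorescence read after 30 min.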

The nature of assay [6]: qHTS assay to identify small molecule antagonists of the thyroid receptor (TR) signaling pathway - cell viability counter screen (AID 743064). Further: nearly all actives have a fitted effect of over 50% in size. Further: potency means the concentration at half of the fitted maximal effect. Conditions: GH3.TRE-Luc viability, CellTiter-Fluor, 24 h; series mostly up to 70.3 µM. The essentials:
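In rat pituitary GH3.TRE-Luc reporter cells co-exposed to compound and 1 nM T3 for 23.5 h, cytotoxicity was assessed with CellTiter-Fluor in the same wells, read by fluorescence.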

Assay [7] can be described thus: qHTS assay to identify small molecule antagonists of the thyroid receptor (TR) signaling pathway (AID 743065). Further: nearly all actives have a fitted effect of over 55% in size. Conditions: GH3.TRE-Luc, T3-stimulated luciferase inhibition, 23.5 h; series mostly up to 70.3 µM. The essentials: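 GH3.TRE-Luc rat pituitary cells (two TREs driving luciferase) were dosed with compound, then stimulated with 1 nM T3 (final) for 23.5 h at 37 C. ONE-Glo luminescence was the read-out, with CellTiter-Fluor fluorescence as the cytotoxicity counter-screen.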

Assay [8] has as its system thyroid hormone receptor (rat, GH3 cells). Description: qHTS assay to identify small molecule agonists of the thyroid receptor (TR) signaling pathway (AID 743066; calls by dose curve). The note with it: GH3.TRE-Luc cells, TR agonist luciferase, 24 h; series mostly up to 83.9 µM.
A short description of assay [9]: qHTS assay to identify small molecule antagonists of the estrogen receptor alpha (ER-alpha) signaling pathway - cell viability counter screen (AID 743074; calls by dose curve;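 further: HEK293 cells carrying ER-alpha-UAS-bla reporter stimulated with 17beta-estradiol; nearly all actives have a fitted effect of over 45% in size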). Conditions: ERalpha-bla HEK293 viability, CellTiter-Glo luminescence, 18 h; series mostly up to 69.4 µM.
Assay [10] is described as follows: qHTS assay to identify small molecule antagonists of the estrogen receptor alpha (ER-alpha) signaling pathway using the BG1 cell line - cell viability counter screen (AID 743081).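 Further: compound given together with 17beta-estradiol as the ER stimulus; nearly all actives have a fitted effect of over 45% in size.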 Conditions: BG1Luc4E2 viability, CellTiter-Fluor, 22 h; series mostly up to 70.3 µM.
The target of the next assay is Aromatase (Homo sapiens) (UniProt P11511). Put plainly: qHTS assay to identify aromatase inhibitors (AID 743083). Further: nearly all actives have a fitted effect of over 55% in size. The note with it: MCF-7 aro ERE, testosterone-driven ERE luciferase, 24 h; series mostly up to 70.3 µM.
Sequence of Aromatase (Homo sapiens) (P11511 whole entry, looked up): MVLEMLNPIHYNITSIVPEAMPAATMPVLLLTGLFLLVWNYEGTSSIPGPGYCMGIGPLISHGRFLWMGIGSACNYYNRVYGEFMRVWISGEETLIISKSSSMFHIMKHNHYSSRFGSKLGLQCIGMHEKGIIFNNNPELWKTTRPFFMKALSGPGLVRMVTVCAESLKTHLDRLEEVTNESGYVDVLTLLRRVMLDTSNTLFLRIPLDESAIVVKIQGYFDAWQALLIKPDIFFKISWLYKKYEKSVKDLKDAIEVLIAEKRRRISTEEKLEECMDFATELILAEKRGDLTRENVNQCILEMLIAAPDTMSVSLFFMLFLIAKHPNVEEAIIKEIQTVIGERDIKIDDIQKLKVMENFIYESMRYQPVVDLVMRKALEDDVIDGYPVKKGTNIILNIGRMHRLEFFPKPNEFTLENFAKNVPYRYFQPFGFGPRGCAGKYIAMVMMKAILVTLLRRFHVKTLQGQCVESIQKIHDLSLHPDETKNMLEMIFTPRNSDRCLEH
Assay [11] is described as follows: qHTS assay for identifying genotoxic compounds that show differential cytotoxicity against isogenic chicken DT40 cell lines with known DNA damage response pathways - Rad54/Ku70 mutant cell line (AID 743015). Further: potency means the concentration at half of the fitted maximal effect; nearly all actives have a fitted effect of over 60% in size. The note with it: DT40 Rad54/Ku70 mutant viability, CellTiter-Glo, 40 h; series mostly up to 66.8 µM.
Assay [12] concerns the target Estrogen receptor (Homo sapiens) (UniProt P03372). Put plainly: qHTS assay to identify small molecule agonists of the estrogen receptor alpha (ER-alpha) signaling pathway (AID 743075; calls by dose curve;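 further: HEK293 GripTite cells with ER-alpha and UAS-driven beta-lactamase reporter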; further: potency means the concentration at half of the fitted maximal effect). The note with it: HEK293 ER-alpha-UAS-bla, beta-lactamase FRET ratio, 18 h; series mostly up to 70.1 µM.
Assay [13] shares this target. Put plainly: qHTS assay to identify small molecule agonists of the estrogen receptor alpha (ER-alpha) signaling pathway using the BG1 cell line (AID 743079). Further: nearly all actives have a fitted effect of over 20% in size. Further: potency means the concentration at half of the fitted maximal effect. Conditions: BG1Luc4E2 cells, ERE-luciferase agonist, 22 h; series mostly up to 70.3 µM.
Assay [14] is described as follows: qHTS assay to identify small molecule antagonists of the estrogen receptor alpha (ER-alpha) signaling pathway using the BG1 cell line (AID 743080; calls by dose curve;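 further: BG1 cells stimulated with 17beta-estradiol alongside compound; nearly all actives have a fitted effect of over 25% in size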). The note with it: BG1Luc4E2 ERE-luciferase antagonist mode, luminescence; series mostly up to 70.3 µM. Put shortly:
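Luciferase inhibition measured with ONE-Glo after 30 min at RT in BG1Luc4E2 cells given test compounds and 17beta-estradiol for 21.5 h at 37 C; CellTiter-Fluor viability read in the same wells beforehand.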

In assay [15] the target is Estrogen receptor (Homo sapiens) (UniProt P03372). Put plainly: qHTS assay to identify small molecule antagonists of the estrogen receptor alpha (ER-alpha) signaling pathway (AID 743069; active means well fitted curve in the direction sought with a large enough effect in the signal ratio in the repeat runs, not every such curve was filed as active; inconclusive means weak or mixed curves, or effect the other way; inactive means no such curve, though single readings can be large or run the other way; the % refers to the signal ratio). The note with it: HEK293 ER-alpha-UAS-bla, beta-lactamase ratio, antagonist mode; series mostly up to 69.4 µM. The essentials: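 Beta-lactamase FRET fluorescence is read after 2 hr at room temperature with LiveBLAzer B/G substrate. Before that, ER-alpha-bla HEK293 cells sit 4 hr after plating, then receive compound plus 17beta-estradiol and incubate 18 hr at 37C.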
Sequence of Estrogen receptor (Homo sapiens) (P03372 whole entry, looked up): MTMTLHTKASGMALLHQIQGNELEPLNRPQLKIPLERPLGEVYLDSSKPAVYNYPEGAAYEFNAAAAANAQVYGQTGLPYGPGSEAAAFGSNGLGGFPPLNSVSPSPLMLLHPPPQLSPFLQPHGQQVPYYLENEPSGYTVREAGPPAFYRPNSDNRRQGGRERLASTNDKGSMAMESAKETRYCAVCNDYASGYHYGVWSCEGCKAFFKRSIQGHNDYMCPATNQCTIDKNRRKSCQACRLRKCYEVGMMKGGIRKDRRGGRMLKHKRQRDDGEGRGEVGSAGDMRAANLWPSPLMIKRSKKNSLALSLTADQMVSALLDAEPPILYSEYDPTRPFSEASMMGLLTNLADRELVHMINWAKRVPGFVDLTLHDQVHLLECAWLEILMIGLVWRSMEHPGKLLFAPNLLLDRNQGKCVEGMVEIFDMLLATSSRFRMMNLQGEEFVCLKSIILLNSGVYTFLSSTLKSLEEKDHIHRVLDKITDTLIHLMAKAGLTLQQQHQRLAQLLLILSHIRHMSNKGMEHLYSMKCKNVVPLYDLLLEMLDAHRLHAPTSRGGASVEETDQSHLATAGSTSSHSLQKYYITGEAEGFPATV

Structures are written as SMILES. “And” between values parts separate entries of the source, which are not always exact repeats. Equal values may be shown once. A structure can be active in one record and inactive in another. The source made the active and inactive calls. Unless noted, the call rests on the fitted dose curve; in most records, active means well fitted curve in the direction sought with a large enough effect in the repeat runs; inconclusive means weak or mixed curves; inactive means no such curve, though single readings can be large; an effect the other way counts as inactive or inconclusive.

With `COc1ccc(C(CN(C)C)C2(O)CCCCC2)cc1` (stereo unspecified), the Potency entry in assay [1], in [2], in [3], in assay [4], in assay [5] and in assay [6] was “inactive” in each case. Further, the Potency entry (in [7]; in [8]; in assay [9]; in assay [10]; with Aromatase (Homo sapiens)) was “inactive” throughout.

Turning to `C1=Cc2cccc3cccc1c23`, the Potency entry in [1], in assay [2], in assay [4], in assay [5], in assay [6] and in assay [7] was “inactive” throughout. In addition, the Potency entry (in assay [8]; in [9]; in [10]; with Aromatase (Homo sapiens)) was “inactive” in each case. Further, the Potency in [3] is 60.1 µM (active).

For `Cc1ccc(OP(=O)(Oc2ccc(C)cc2)Oc2ccc(C)cc2)cc1`, the Potency entry in [1], in [4], in assay [6], in assay [7], in assay [8] and in assay [9] was “inactive” throughout. Also, the Potency entry (in assay [10]; with Aromatase (Homo sapiens)) was “inactive” in each case. Further, the Potency in assay [3] is 38.6 µM (active); in assay [11], 43.2 µM (active) and 48.6 µM (active).

In the case of `CCCCN(CC)c1c([N+](=O)[O-])cc(C(F)(F)F)cc1[N+](=O)[O-]`, the Potency result in [1], in assay [2], in assay [3], in assay [4], in assay [5] and in assay [8] was “inactive” each time. For the same molecule, the Potency entry (in [9]; in assay [10]; in the assay with Aromatase (Homo sapiens)) was “inactive” throughout. For the same molecule, the Potency in assay [6] is 54.5 µM (active).

For `CC(C)C(=O)OCC(C)(C)C(OC(=O)C(C)C)C(C)C` (stereo unspecified), the Potency entry in assay [1], in [4], in assay [5], in assay [6], in [8] and in [9] was “inactive” throughout. Also, the Potency entry (in assay [14]; in assay [10]; with Aromatase (Homo sapiens)) was “inactive” each time. Further, the Potency in [12] is 6.92 µM [inconclusive] (active); in assay [13], 12.2 µM (active).

Regarding `CC1(C)C(C=C(Cl)Cl)C1C(=O)OC(C#N)c1cccc(Oc2ccccc2)c1` (stereo unspecified), the Potency entry in assay [1], in [3], in assay [4], in assay [5], in assay [6] and in assay [8] was “inactive” in each case. Moreover, the Potency entry in [15], in assay [9], in assay [12], in assay [13], in assay [14] and in assay [10] was “inactive” in each case. Moreover, the Potency entry in the assay with Aromatase (Homo sapiens) was “inactive”. Moreover, the Potency in assay [11] was 61.1 µM (active).

With `CN(C)C(=O)Nc1ccc(Cl)cc1`, the Potency result in assay [1], in assay [2], in assay [4], in [5], in assay [6] and in assay [7] was “inactive” throughout. Also, the Potency result (in assay [8]; in [9]; in assay [10]; with Aromatase (Homo sapiens)) was “inactive” throughout.

As to `Clc1nc(Cl)nc(Cl)n1`, the Potency result in [1], in [4], in assay [5], in assay [6], in assay [7] and in assay [8] was “inactive” in each case. In addition, the Potency result (in [9]; in [12]; in assay [14]; in assay [10]; in the assay with Aromatase (Homo sapiens)) was “inactive” each time. Besides, the Potency was 15.4 µM (active) in assay [2]; “inactive and 15.4 µM (active)” in [3].

`c1ccc(-c2cccc(-c3ccccc3)c2)cc1`: the Potency result in [1], in assay [4], in [5], in assay [6], in assay [7] and in [8] was “inactive” throughout. Further, the Potency entry (in assay [9]; in assay [12]; in [10]; in the assay with Aromatase (Homo sapiens)) was “inactive” each time. Moreover, the Potency in assay [13] was 21.9 µM (active) and 10.9 µM (active).
